# Measurements: PubChem BioAssay AID485317 (Broad Institute, 2010)
# Hit rate of the full screen: of about 290,000 compounds, about 11,000 (3.8%) were called active. The sample as a whole holds a higher share of actives than the screen did. A number with no mark means an inactive call.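 Rule for the calls: active = mean replicate inhibition above about 79%, with every replicate also reaching it (limit read from the data); inconclusive = only one of the two criteria met; inactive = mean below limit and not every replicate reaching it.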
# Target: FAD-linked sulfhydryl oxidase ALR (Homo sapiens) (UniProt P55789)
# Assay: inhibitors of human ALR sulfhydryl oxidase, primary screen, biochemical, H2O2 detection, HRP-luminol luminescence, single point (AID 485317)
# Conditions: purified ALR, DTT oxidation, stronger effect = higher value, concentration not given here
# FAD-linked sulfhydryl oxidase ALR (Homo sapiens), sequence (P55789 whole entry, looked up): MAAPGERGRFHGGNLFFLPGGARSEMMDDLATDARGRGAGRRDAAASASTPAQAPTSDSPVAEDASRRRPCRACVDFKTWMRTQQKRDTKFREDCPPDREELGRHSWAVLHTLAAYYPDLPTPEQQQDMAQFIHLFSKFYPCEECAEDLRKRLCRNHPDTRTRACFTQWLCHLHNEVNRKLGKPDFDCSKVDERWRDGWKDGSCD
row,Compound,inhibition
1,CCOc1ccc(/C=N/NC(=O)C(C)Sc2ccccn2)cc1OCC (configuration not stated),-8.94%
2,O=C(COC(=O)/C=C/c1ccc(Br)o1)Nc1cccc(S(=O)(=O)N2CCOCC2)c1,-1.78%
3,COc1cc(/C=N/Nc2ccc(C)cc2)cc(Br)c1O,98.4% (active)
4,COc1ccc(C2=NN(c3ccccc3)C(c3cccs3)C2)cc1 (configuration not stated),-4.89%
5,CCS(=O)(=O)N1Cc2ccccc2CC1C(=O)Nc1nc2ccc(F)cc2s1 (configuration not stated),97.9% (active)
6,CCOC(=O)Cc1csc(NC(=O)CSc2ccc(Br)cc2)n1,-32.4%
7,CC1Sc2ccc(C(=O)NCc3ccccc3Cl)cc2NC1=O (configuration not stated),-5.05%
8,Oc1ccc(N=Cc2c(O)ccc3ccccc23)cc1,99.5% (active)
9,COC(=O)c1ccc(COC(=O)CNC(=O)c2cccc(OC)c2)o1,0.754%
10,COc1ccccc1N1CCN(CC(=O)Nc2ccnn2C2CCCC2)CC1,21.7%
11,Cc1cc(C(=O)CSc2nc(N)cc(=O)[nH]2)c(C)n1CCc1ccc(Cl)cc1,3.32%
12,C(=C\c1ccccc1)/CSc1nnc(-c2cccnc2)n1Cc1ccco1,87.9% (active)
13,O=[N+]([O-])c1cccc(S(=O)(=O)NCc2ccccn2)c1,-12.1%
14,Cc1cc(C)cc(OCc2nnc(SCC(=O)Nc3ccccc3)o2)c1,5.24%
15,CN(Cc1ccc(F)cc1)C(=O)CN1C(=O)c2ccccc2S1(=O)=O,1.6%
16,Cc1cc(C)cc(OCC(=O)Nc2ccc(N3CCOCC3)cc2N2CCOCC2)c1,7.88%
17,Cc1nc2ncnn2c(C)c1CCC(=O)N1CCN(C(=O)c2ccco2)CC1,0.394%
18,NS(=O)(=O)c1ccc(CCNC(=O)CN2C(=O)c3ccccc3S2(=O)=O)cc1,20.2%
19,Cc1nc(-c2ccc(Cl)cc2)sc1C1(C)CC(c2ccc(Br)cc2)=NO1 (configuration not stated),-3.38%
20,CN(C)/C=C1/Nc2ccccc2C1=O,31.9%
21,CCOC(=O)N1CCN(Cc2nc3c(c(=O)n(C)c(=O)n3C)n2Cc2ccccc2)CC1,-3.2%
22,Cc1ccc(CNC(=O)c2cccc3c2C(=O)c2ccc(N4CCC(C)CC4)cc2S3(=O)=O)cc1,3.52%
23,CC(C)Nc1nnc(SCC(=O)/C=C2\N(C)c3ccccc3C2(C)C)s1,-3.17%

row,Compound,inhibition
1,Cn1cnnc1SCC(=O)Nc1ccc(N2CCOCC2)cc1,95.8% (active)
2,Cc1ccc(NNC(=O)C2CCC2)cc1C,98.5% (active)
3,O=C(CN1C(=O)CSc2ncccc21)N1CCOCC1,-36.7%
4,Nc1c(NCCc2ccccc2)c2ccccc2oc1=O,98.8% (active)
5,Clc1ccccc1CSc1nnc(-c2ccco2)c(-c2ccco2)n1,100% (active)
6,O=C(CNC(=O)c1n[nH]c2ccccc12)Nc1cc(Cl)ccc1Cl,-1.04%
7,COc1ccc(C(=O)CSc2nnc(-c3ccco3)o2)cc1,19.8%
8,O=c1nc(N/N=C/c2ccco2)cn[nH]1,-0.901%
9,COc1cc(/C=C2\CCCc3c2nc2ccccc2c3C(=O)O)cc(Cl)c1O,98.2% (active)
10,O=C(COc1ccccc1)Nc1cc2c3c(c1)CC(=O)N3CCC2,-6.99%
11,O=C(CC(=O)N/N=C\c1ccc(F)cc1)NCCc1ccccc1,38.6%
12,COc1cccc(C(=O)Nc2ccc(N3CCN(C(=O)c4ccco4)CC3)cc2)c1,-0.228%
13,COc1ccc(N2CCC(N3CCN(C)C(CCO)C3)CC2)cc1 (configuration not stated),86.4% (active)
14,CCOc1ccc(Br)cc1S(=O)(=O)N1CCC(C(=O)O)CC1,-9.17%
15,COc1ccccc1N1N=C(c2cccs2)CC1c1ccccc1 (configuration not stated),97.2% (active)
16,CC(=O)c1ccc2c(c1)c1ccccc1n2CC(C)C,-8.57%
17,CN1C(=O)/C(=C/c2ccco2)SC1=Nc1cccc(C(=O)O)c1,1.79%
18,COc1ccccc1NC(=O)CCN1CCN(c2ccc(Cl)cc2)CC1,89.1% (active)
19,O=C(C1CCC(=O)N(C2CC2)C1)N1CCN(c2ccc(Cl)cc2)CC1 (configuration not stated),96.7% (active)
20,COc1ccc(COC(=O)N/N=C(\C)CC(=O)Nc2ccc(Cl)cc2)cc1,-4.07%
21,CC(Sc1ccccc1F)C(=O)Nc1cccc(S(=O)(=O)N2CCOCC2)c1 (configuration not stated),-3.71%
22,COc1ccccc1OCC(=O)OCc1cc(-c2ccco2)on1,-3.11%
23,COc1ccc(Br)cc1/C=N/NC(=O)c1cccc(S(=O)(=O)N2CCOCC2)c1,-1.11%

row,Compound,inhibition
1,Cc1sc2nc(CSCC(=O)Nc3c(Cl)cccc3Cl)[nH]c(=O)c2c1C,36.7%
2,Cc1cc(=O)[nH]c(SCC(N)=O)c1C#N,-1.22%
3,O=C(CSc1nnc(Nc2ccccc2F)s1)NC1CCCC1,-1.36%
4,COc1ccccc1C(CNC(=O)c1cccc(S(=O)(=O)Nc2ccc(F)cc2)c1)N(C)C (configuration not stated),-11.3%
5,CCN(CC)C(CNC(=O)CSc1nnnn1-c1cccc(F)c1)c1ccco1 (configuration not stated),-5.32%
6,Cc1ccc(CNC(=O)c2cc(-c3ccccc3C)n(CC3CC(c4cccc([N+](=O)[O-])c4)=NO3)n2)cc1 (configuration not stated),-3.66%
7,CCOc1ccc(NC(=O)CSc2nc3c(c(=O)n2-c2ccccc2OC)SCC3)cc1,93.4% (active)
8,CC(C)CN(C(=O)COC(=O)c1ccc2ccccc2c1)c1c(N)n(Cc2ccccc2)c(=O)[nH]c1=O,1.44%
9,O=C(CSc1ccc(-c2ccco2)nn1)NCc1ccc2c(c1)OCO2,3.65%
10,COc1ccc(CCNC(=O)COC(=O)C2CC2C)cc1 (configuration not stated),5.1%
11,Cc1ccc(C(=O)Oc2coc(CSc3nnc(NC(=O)c4cccs4)s3)cc2=O)cc1C,0.72%
12,Cc1ccc(C)c(C(=O)COC(=O)Cn2[nH]c(=O)c3ccccc3c2=O)c1,-2.55%
13,CCOC(=O)C1CCN(CC(=O)Nc2ccc(OC)c(S(=O)(=O)N3CCCCC3)c2)CC1,-8.75%
14,COc1ccc(S(=O)(=O)N2CCOCC2)cc1NC(=O)Cc1c(F)cccc1Cl,-4.89%
15,Cc1ccc(N2C(=O)CC(Sc3ncn[nH]3)C2=O)cc1 (configuration not stated),45.4%
16,CC(=O)Nc1cccc(-c2csc(Nc3cccc(C)n3)n2)c1,-4.7%
17,NC(=O)c1ccsc1NC(=O)COC(=O)COc1ccc(C=O)cc1,0.523%
18,COCCNC(=S)N(Cc1cccnc1)Cc1ccc(OC)c(OC)c1,-1.92%
19,Cc1ccc(-c2csc(NC(=O)C3=COCCO3)n2)cc1C,83.7% (active)
20,CC(=O)C1=C(O)C(=O)N(c2ccc(Br)cc2)C1c1ccc([N+](=O)[O-])cc1 (configuration not stated),96.7% (active)
21,Cc1ccc(C)c(NC(=O)COC(=O)c2nn(C)c(=O)c3ccccc23)c1,-9.61%
22,CC1CCC(NC(=O)CNC(=O)c2ccc3ccccc3c2)CC1 (configuration not stated),-7.47%
23,O=c1cnnc(Nc2ccccc2)[nH]1,1.2%

row,Compound,inhibition
1,O=C(NCCN1CCOCC1)c1cccc(S(=O)(=O)Nc2ccc(F)cc2)c1,-5.52%
2,O=C(OCC1OC(Oc2ccc(O)cc2)C(O)C(O)C1O)c1ccccc1 (configuration not stated),23.2%
3,Cc1cccc(NC(=O)COC(=O)CCc2ccccc2)c1C,-8.62%
4,CCOc1ccc(NS(=O)(=O)c2ccc(Cl)c(C(=O)N(C)Cc3cccnc3)c2)cc1,-9.87%
5,CSc1ncccc1C(=O)Nc1cccc(S(=O)(=O)N2CCOCC2)c1,-2.48%
6,Cc1cc(Nc2ccccc2)n(CCC#N)n1,98.6% (active)
7,Cc1ccc(CN2CCN(c3ccccc3Cl)CC2)o1,2%
8,CC(=O)NC1CC2CCCC(C1)N2CC(=O)Nc1ccccc1 (configuration not stated),-9.69%
9,CC(C)NC(=O)Nc1cccc2c1O[C@H](CN(C)S(=O)(=O)c1cccs1)[C@@H](C)CN([C@H](C)CO)C2=O,0.238%
10,O=c1[nH]nc(CSCc2ccccc2Cl)[nH]1,-8.43%
11,CCOC(=O)c1c(NC(=O)CCC(=O)NCc2ccco2)sc2c1CCCC2,3.61%
12,O=C(CCC(=O)c1ccccc1)NCc1cccc(C(F)(F)F)c1,-5.12%
13,COc1ccc(Cc2nnc(SCC(=O)Nc3ccc(C)c(Cl)c3)[nH]c2=O)cc1,-4.08%
14,C=CCc1cc(S(=O)(=O)c2ccc(O)c(CC=C)c2)ccc1O,87.7% (active)
15,COCCCn1c(SCC(=O)Nc2oc(C)c3c(C)n[nH]c(=O)c23)nc2sc3c(c2c1=O)CCC3,-9.92%
16,COc1ccc(C(=O)CSc2nnc(COc3ccccc3)n2Cc2ccco2)cc1,13.2%
17,S=C(Nc1ccc(Br)cc1)NC1CCN(Cc2ccccc2)CC1,17%
18,O=C(NCCS(=O)(=O)N1CCN(c2ccccc2)CC1)c1ccco1,4.33%
19,O=C(c1ccc(N2CCOCC2)c([N+](=O)[O-])c1)N1CCN(c2ccccc2F)CC1,0.595%
20,Cc1cccc(NC(=O)c2ccc(S(=O)(=O)N(C)c3ccccc3)cc2)n1,-13.4%
21,Cc1cc(C(=O)COC(=O)CNC(=O)c2ccc(F)cc2)c(C)n1Cc1ccco1,-2.4%
22,NS(=O)(=O)c1ccc(NC(=O)COC(=O)c2c3c(nc4ccccc24)/C(=C\c2ccc4c(c2)OCO4)CCC3)cc1,-36%
23,Nc1nc(SCC(=O)Nc2ccc(Cl)cc2C(F)(F)F)n[nH]1,0.457%
